Our source for the z-score values is PubChem BioAssay.

The structures appear in SMILES notation. Unmarked numbers belong to inactive results. Activity calls are given as the source filed them.

This test is described as follows: CREB reporter modulators under forskolin, primary screen, cell-based, PC12, CRE-LacZ reporter, forskolin-stimulated (AID 1146).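 Also: PC12 cells with 6xCRE LacZ reporter stimulated by forskolin 10 µM; beta-galactosidase reporter signal reflecting CREB driven transcription.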 Conditions: luminescence, 4.5 h, higher = more signal, called active from +8 up or from −8 down.
As to `C[N+](C)(C)CCCCNC(=O)[C@H]1C[C@H]2C(=O)N3CCC[C@H]3C(=O)N2[C@H]1c1ccc(O)cc1`, the z-score is -0.512.

`O=S(=O)(NCCCO)c1ccc(Br)cc1`: the z-score is -0.472.

On to `Cc1ccc(S(=O)(=O)N2CC(C(=O)O)=CCC2c2ccccc2)cc1` (stereo unspecified), for which the z-score is 0.222.

For the compound `C=CCOC(=O)[C@H]1[C@@H]2C(=O)O[C@@H](c3ccccc3)[C@@H](c3ccccc3)N2[C@@H](c2ccc(OCCOC(=O)[C@@H]3C[C@@H]4C(=O)NCC(=O)N4[C@@H]3c3ccc(O)cc3)cc2)[C@]12C(=O)Nc1ccc(I)cc12`, the z-score was -0.53.

With `CC(=O)NCCCC[C@@H]1NC(=O)[C@@H]2C[C@H](C(=O)NCCCCCC[N+](C)(C)C)[C@H](c3cccc(OCCO)c3)N2C1=O`, the z-score was -0.75.

As to `C/C=C/[C@H](CCn1cc([C@H](O)c2ccccc2)nn1)[Si](C)(C)c1ccc(OC)cc1`, the z-score is 0.0712.

Turning to `CCCNC(=O)[C@@]1(C)c2ccccc2C(=O)N(Cc2cc(C(F)(F)F)cc(C(F)(F)F)c2)[C@H]1c1ccc(CO)cc1`, the z-score is 0.532.

Take `C=C(CCCC)/C(=C/C[C@H](OC(C)=O)c1ccc(CO)o1)c1cc(C(=O)OC)ccc1OC`: the z-score is 0.0467.

With `C=CCCN(CC#C[C@H]1Oc2ccccc2S(=O)(=O)N2CCC[C@@H]12)S(=O)(=O)c1ccc(C)cc1`, the z-score is 3.31.

Consider `CN1C(=O)C2C=CC(C(O)C(c3ccccc3)c3ccccc3)N(Nc3ccccc3)C2C1=O` (stereo unspecified), for which the z-score is 0.574.

For `O=C1OCCC/C=C\[C@H]2OC34C=CCN(CCN5CCOCC5)C(=O)[C@H]3N(CCO)C(=O)[C@@H]4C12` (stereo partly specified), the z-score was 0.0806.

On to `COCCOC(=O)N1C(=O)[C@@]2(c3cc(C#CC4(O)CCCCCC4)ccc31)[C@H](c1ccc(O)cc1)N1[C@H](c3ccccc3)[C@H](c3ccccc3)OC(=O)[C@H]1[C@@H]2C(=O)N1CCc2cc(OC)c(OC)cc2C1`, for which the z-score is -0.805.

For `COCCn1c(C(=O)N2CCCC2)cc2c1C[C@H]1CN(C(=O)c3ccccc3)[C@@](Cc3ccc(OC)cc3)(C(=O)OC)[C@@H]21`, the z-score was 0.699.

Regarding `Cc1cc(C)c(C(O)C2C=CC3C(=O)NC(=O)C3N2Nc2ccccn2)c(C)c1` (stereo unspecified), the z-score was -0.0376.

Consider `CC(c1ccccc1)C(O)C1C=CC2C(=O)N(Cc3ccccc3)C(=O)C2N1n1cnnc1` (stereo unspecified), for which the z-score was 0.945.

As for `O=C(NCC(O)CO)[C@@]1(Cc2ccccc2)N=C(c2ccc(OCCCO)cc2)O[C@H]1c1ccccc1` (stereo partly specified), the z-score was 0.768.

For the compound `CC(c1ccccc1)C(O)C1C=CC2C(=O)N(c3ccccc3)C(=O)C2N1Nc1ccccc1F` (stereo unspecified), the z-score was 0.406.

As for `C=CC[C@@]1(C(=O)NCc2ccccc2)N=C(c2ccc(OCCCO)cc2)O[C@@H]1c1ccccc1CN=[N+]=[N-]`, the z-score was 2.93.

As for `C=CCN1C(=O)[C@]2(Cc3ccccc31)N=C(c1ccc(OCCCO)cc1)O[C@@H]2c1ccccc1`, the z-score is -0.436.

For `CCCCC(=O)N(Cc1ccccc1F)[C@@H]1CC(C(=O)NCCO)=C[C@H](Oc2c(I)cc(CO)cc2OC)[C@H]1O`, the z-score is 0.377.

For `Cc1c(NC(=O)/C(C#N)=C/C=C/c2ccccc2)c(=O)n(-c2ccccc2)n1C`, the z-score was -0.733.

On to `CC(C)(C)OC(=O)CC[C@]1(C(=O)NCC(O)CO)N=C(c2ccc(OCCCO)cc2)O[C@H]1c1ccccc1CN=[N+]=[N-]` (stereo partly specified), for which the z-score was -0.209.

On to `CCCC[C@@H]1C[C@H]1[C@@H](NC(=O)c1ccco1)c1ccccc1`, for which the z-score is -0.787.

With `NC(=O)NCC#Cc1ccc2c(c1)[C@]1(C(=O)N2)[C@H](c2ccccc2OCCO)N2[C@H](c3ccccc3)[C@H](c3ccccc3)OC(=O)[C@H]2[C@@H]1C(=O)N1CCCCCCC1`, the z-score is 0.109.

In the case of `C=C(COC)C(=O)CC[C@H](OC(=O)c1cccnc1)c1ccccc1OCCO`, the z-score is 9.65 (active).

Turning to `C=C(C(=O)CC[C@@H](OC(=O)c1cccnc1)c1ccc(CO)o1)C(C)C`, the z-score was -0.135.

`O=C1O[C@H](c2ccccc2)[C@H](c2ccccc2)N2[C@H]1[C@@H](C(=O)Nc1nc3ccccc3s1)[C@]1(C(=O)Nc3ccc(C#CC4=CCCCC4)cc31)[C@H]2c1ccc(OCCO)cc1`: the z-score was 0.205.

With `COCCOC(=O)N1C(=O)[C@@]2(c3cc(C#Cc4ccc(OC)cc4)ccc31)[C@H](C(N)=O)[C@H]1C(=O)O[C@H](c3ccccc3)[C@H](c3ccccc3)N1[C@@H]2c1ccc(O)cc1`, the z-score was -0.844.

For the compound `CN1C(=O)C2C(C1=O)C1C=C(c3ccc(CO)cc3)C2C(C2CC2)N1Cc1sc2ccccc2c1Cl` (stereo unspecified), the z-score is -0.825.

For the compound `CC1CC/C=C\[C@H]2OC34C=CCN(Cn5nnc6ccccc65)C(=O)[C@H]3N(CCCO)C(=O)[C@@H]4C2C(=O)O1` (stereo partly specified), the z-score was -0.759.

As for `O=P(NCC1(CC2(c3ccccc3)CO2)CC1)(c1ccccc1)c1ccccc1` (stereo unspecified), the z-score was 1.13.

Take `CCOC(=O)C1=CC[C@@H](c2ccccc2)N(S(=O)(=O)c2ccc(C)cc2)[C@H]1c1ccc(C#N)cc1`: the z-score is 0.0633.

As for `COc1cc(NN2C(C(O)c3ccccc3)C=CC3C(=O)N(c4ccccc4)C(=O)C32)cc(OC)c1OC` (stereo unspecified), the z-score was -0.557.

Consider `Cn1c2c(c3ccccc31)C(=O)C1NC2C=CC1(C)C(=O)OCc1ccccc1` (stereo unspecified), for which the z-score is 0.716.

Consider `Cc1ccc(S[C@]2(C(=O)NCCN3CCOCC3)CC(=O)N(C3CCCCC3)[C@@H]2c2ccc(CO)cc2)cc1`, for which the z-score was 0.893.

Regarding `COCCOC(=O)N1C(=O)[C@@]2(c3cc(C#CC4=CCCCC4)ccc31)[C@H](c1ccc(OCCO)cc1)N1[C@H](c3ccccc3)[C@H](c3ccccc3)OC(=O)[C@H]1[C@@H]2C(=O)Nc1nc2ccccc2s1`, the z-score is -0.482.
